PubChem BioAssay (NCATS)
Inconclusive results are not listed. The source made the active and inactive calls. Calls follow the shape of the dose curve; as a rule, active = well fitted curve in the direction sought with a large enough effect; inconclusive = small, poorly fitted or top-dose-only effect, or another doubt; inactive = no such curve, though single readings can be large; an effect the other way counts as inactive or inconclusive.

How the values were obtained:
[1] = target: Cellular tumor antigen p53 (Homo sapiens) (UniProt P04637); test: Primary qHTS for small molecule compounds that upregulate eGFP-tagged delta133p53alpha (in N-terminal) cells. (AID 2060322); settings: NCI-H358 eGFP-delta133p53alpha fluorescence, 24 h; activation: active compounds read high;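 also: series mostly up to about 56 µM; 0% = DMSO vehicle and 100% = reference activator; nearly all actives have a fitted effect of over 75% in size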
Sequence of Cellular tumor antigen p53 (Homo sapiens) (P04637 whole entry, looked up): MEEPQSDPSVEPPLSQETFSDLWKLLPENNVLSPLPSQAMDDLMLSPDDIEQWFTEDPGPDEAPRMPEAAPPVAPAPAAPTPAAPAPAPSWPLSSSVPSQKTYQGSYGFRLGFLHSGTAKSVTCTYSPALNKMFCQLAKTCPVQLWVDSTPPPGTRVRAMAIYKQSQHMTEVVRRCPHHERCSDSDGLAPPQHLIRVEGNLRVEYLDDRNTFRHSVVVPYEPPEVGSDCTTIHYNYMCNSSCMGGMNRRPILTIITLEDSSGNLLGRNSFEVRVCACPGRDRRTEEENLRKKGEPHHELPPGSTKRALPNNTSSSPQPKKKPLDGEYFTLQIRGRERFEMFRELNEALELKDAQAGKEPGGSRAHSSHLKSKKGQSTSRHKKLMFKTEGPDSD
Method in brief: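 NCI-H358 cells pre-induced 24 h with 10 ng/ml doxycycline to express N-terminal eGFP-delta133p53alpha, then dosed 24 h at 37C without doxycycline; fixed, Hoechst-stained, GFP intensity by laser scanning cytometry, normalized to DMSO (0%) and 57.5 uM 5-azacytidine (100%).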

[2] = target: Aldehyde dehydrogenase, mitochondrial (Homo sapiens) (UniProt P05091); test: qHTS for Inhibitors of the Aldehyde Dehydrogenase Family (ALDH2) Primary screen (AID 2061308);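 also: plate controls were vehicle for no effect and reference inhibitor for full effect; nearly all actives have a fitted effect of over 55% in size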
[3] = target: Retinaldehyde dehydrogenase 3 (Homo sapiens) (UniProt P47895); test: qHTS for Inhibitors of the Aldehyde Dehydrogenase Family (ALDH1A3) Primary screen (AID 2061315);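 also: plate controls were DMSO vehicle for no effect and reference inhibitor for full effect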

CCOc1ccc2nc(SCCN3CCOCC3)[nH]c2c1
inactive: activation [1] -7.64% | Potency [2] | Potency [3]

C[C@H]1CC(=O)Nc2cccc(-c3cnn(C(C)(C)C)c3)c2N1
inactive: activation [1] -12.5% | Potency [2] | Potency [3]

CC(=O)O[C@@H]1[C@@H](OC(=O)/C=C/c2ccccc2)[C@H](C)O[C@@H](O[C@H]2[C@@H]3C=CO[C@@H](O[C@@H]4O[C@H](CO)[C@@H](O)[C@H](O)[C@H]4O)[C@@H]3[C@@]3(CO)O[C@@H]23)[C@@H]1OC(C)=O
inactive: activation [1] -3.82% | Potency [2] | Potency [3]

CCc1c(-c2ccccc2)c(-c2ccccc2)nn1-c1ccccc1-c1cccc(OCC(=O)O)c1
inactive: activation [1] 13% | Potency [2] | Potency [3]

CC12CCC(OC3OC(CO)C(O)C(OC4OC(CO)C(O)C(O)C4O)C3O)CC1CCC1C2CCC2(C)/C(=C3/COC(=O)C3)CCC12O (configuration not stated)
inactive: activation [1] -3.82% | Potency [2] | Potency [3]

CC(=O)O[C@@H]1C[C@H](O)[C@@]23CO[C@H](O)[C@]1(C)C2C[C@@H](O)[C@]1(C)C3C(=O)[C@H](OC(C)=O)[C@@]2(C)[C@H](c3ccoc3)C[C@H]3O[C@]321 (some centres not stated)
inactive: activation [1] -1.79% | Potency [2] | Potency [3]

COC(=O)C1=CO[C@@H](O)C2C(CO)=CCC12 (some centres not stated)
inactive: activation [1] 23% | Potency [2] | Potency [3]

CCC(CC)(NC(=O)C(C)C)C(=O)N[C@@H](CCCN=C(N)N)C(=O)NC1(C(=O)NC(c2ccc(F)cc2)c2ccc(F)cc2)CCCC1
inactive: activation [1] -15.7% | Potency [2] | Potency [3]

C/C=C/C=C/C(O)=C1\C(O)=C(C)C(=O)[C@@]2(C)OC(=O)[C@@](C)(NC(=O)/C=C/C(=O)O)[C@@H]12
inactive: activation [1] 10.7% | Potency [2] | Potency [3]

C=C(CC/C=C(\C)C(=O)O)C1(O)CC=C(C)CC1 (configuration not stated)
inactive: activation [1] -21.4% | Potency [2] | Potency [3]

CC(C)(O)c1ccc2c(c1)C(=O)CC1[C@](C)(CO)CCC[C@]21C (some centres not stated)
inactive: activation [1] 26.8% | Potency [2] | Potency [3]

CC(C)=CC/C=C(\C)[C@H]1CC[C@]2(C)[C@@H]1[C@H](O)C[C@@H]1[C@@]3(C)CC[C@H](O)C(C)(C)[C@@H]3[C@@H](O[C@@H]3O[C@H](CO)[C@@H](O)[C@H](O)[C@H]3O)C[C@]12C
inactive: activation [1] 1.67% | Potency [2] | Potency [3]

CCC(C)C(=O)OC1CC(C)C=C2C=CC(C)C(CCC(O)CC(O)CC(=O)O)C21 (configuration not stated)
inactive: activation [1] -1.53% | Potency [2] | Potency [3]

CCOC(=O)c1ccc(OCCN2C[C@H](O)[C@@H](O)[C@H](O)[C@H]2CO)cc1
inactive: activation [1] -6.33% | Potency [2] | Potency [3]

CNC(=O)[C@H]1O[C@@H](n2cnc3c(NCc4ccc(N)c(I)c4)ncnc32)[C@H](O)[C@@H]1O
inactive: activation [1] 4.33% | activity change, negative = inhibition [2] 0.813% [at 11.2 µM] | activity change, negative = inhibition [3] 4.83% [at 11.2 µM]

Cc1ccccc1C(=O)Nc1ccc(C(=O)N2CCC[C@@H](O)c3cc(Cl)ccc32)c(C)c1
inactive: activation [1] 0% | Potency [2] | Potency [3]

COc1c2cc(c(O)c1OC)-c1cc(ccc1O)CCC(O)CCCC2 (configuration not stated)
inactive: activation [1] 11.5% | Potency [2] | Potency [3]

CC1=C(C)C(=O)OC(C(C)(O)C2CCC3C4CC=C5CC(OC6OC(COC7OC(CO)C(O)C(O)C7O)C(O)C(O)C6O)CC(O)C5(C)C4CCC32C)C1 (configuration not stated)
inactive: activation [1] -6.87% | Potency [2] | Potency [3]

CC(=O)O[C@H]1C[C@@](O)(C(C)C)C2[C@@H](OC(=O)c3ccc(O)cc3)C[C@@]3(C)O[C@H]3C[C@]21C (some centres not stated)
inactive: activation [1] -6.11% | Potency [2] | Potency [3]

C[C@@H]1O[C@@H](OC[C@H]2O[C@@H](Oc3cc(O)cc4c3C(=O)C(O)(Cc3ccc(O)cc3)O4)[C@H](O)[C@@H](O)[C@@H]2O)[C@H](O)[C@H](O)[C@H]1O (some centres not stated)
inactive: activation [1] -11.5% | Potency [2] | Potency [3]

CC1OC(OC2C(CO)OC(OCC3OC(OC(=O)C45CCC(C)(C)CC4C4=CCC6C7(C)CCC(OC8OC(C(=O)O)C(O)C(OC9OC(CO)C(O)C(O)C9O)C8O)C(C)(C)C7CCC6(C)C4(C)CC5)C(O)C(O)C3O)C(O)C2O)C(O)C(O)C1O (configuration not stated)
inactive: activation [1] 18.3% | activity change, negative = inhibition [2] -0.0745% [at 11.2 µM] | activity change, negative = inhibition [3] -5.8% [at 11.2 µM]

CCCC(=O)Nc1cccc(NC(=O)c2ccccc2Br)c1
inactive: activation [1] -11.7% | Potency [2] | Potency [3]

C=C1CC[C@H]2[C@@](C)(CCC(O)[C@@]2(C)CO)[C@@H]1/C=C/C(=C\C(=O)O)C(=O)O (some centres not stated)
inactive: activation [1] -2.29% | Potency [2] | Potency [3]

COc1ccccc1C(=O)Nc1cccc(NC(=O)c2cccc(C)c2)c1
inactive: activation [1] -11.7% | Potency [2] | Potency [3]
